# Test results as given in the supplement of paper PMC6555819.
# Key:
# Test in all cases: PBM binding z-score (relative to random genomic background probes); higher = stronger binding; sequences stand for … in GC…GCGATTGACAGCGTAGAATGAAGG
# [1] = test system: RARb homodimer (NR concentration 270 nM)
# How it was run: (§1)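 The probes on custom Agilent 4×180K protein-binding microarrays were double-stranded, with 34-nt variable regions bearing direct-repeat seeds, single-nucleotide variants, half-site ablations and random human genomic background sequences. Incubation lasted 1 h with ligand-free nuclear receptor dimers in PBS pH 7.4, 2% milk, 0.02% Triton X-100, 1 mM DTT, 0.2 mg/mL BSA and 0.4 mg/ml salmon testes DNA. Antibodies against each partner (one per run) detected bound dimers, and fluorescence scans were regression-normalized. Binding z-scores take the random background probes as reference.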
# [2] = test system: RARg:RXRa (NR concentration 270 nM, RXRa partner concentration 90 nM)
# How it was run: as §1
# [3] = test system: RARg homodimer (NR concentration 270 nM)
# How it was run: as §1
# [4] = test system: RXRa DBDmut IVT, anti-RXR (DBD mutation: RXRa K156A/R161A, NR concentration 90 nM)
# How it was run: as §1
# [5] = test system: RXRa homodimer (NR concentration 180 nM)
# How it was run: as §1
# [6] = test system: THRa:RXRa (NR concentration 90 nM, RXRa partner concentration 90 nM)
# How it was run: as §1
# [7] = test system: THRa homodimer (NR concentration 90 nM)
# How it was run: as §1
# [8] = test system: VDR homodimer (NR concentration 270 nM)
# How it was run: as §1
Sequence,PBM binding z-score [1],PBM binding z-score [2],PBM binding z-score [3],PBM binding z-score [4],PBM binding z-score [5],PBM binding z-score [6],PBM binding z-score [7],PBM binding z-score [8]
CAAACTAGGTCGAGGTCAAAGTCGGTTTGTGCCA,4.43,5.24,4.79,2.93,5.63,4.31,3.49,5.19
AATACAGGGTCATCGTAGGCCAGATTACGCACAG,3.54,5.85,4.96,3.82,6.58,4.42,1.56,3.35
TCTTGTAGATCAATATAGGTTAAGAAAGTGCGCT,0.819,0.579,0.586,1.31,0.962,1.03,-0.0282,0.0852
CGTCCAAGGTCAGCAGGTCCGTGAAAGCGACGTG,4.13,5.15,5.97,2.96,3.76,3.59,1.92,2.71
GGAACGAGGGCAGGTTGATAGCAGAGTTTGATGG,1.3,0.763,1.26,0.971,0.496,0.552,0.392,1.16
GGAACGAGGGCAAAGTTGATTGCATCTGTCGACG,1.13,1.89,1.34,2.7,1.76,1.36,-0.0538,1.55
AGTCAAAGTTCAGGCCGAGGTAACGTAAAGCACG,3.34,5.07,4.99,3.1,2.85,3.78,1.3,2.53
